Source: PubChem BioAssay
A selection: hits, their analogues and other compounds. The true share with any hit is near 1.8%.
LYPLA2 counter: LYPLA2 inhibitors, primary screen, counter-screen for PME1 inhibitor project, biochemical, fluorescence polarization, FP-Rh probe ABPP. Acyl-protein thioesterase 2 (Homo sapiens), O95372. recombinant LYPLA2. inhibition, % at 5.9 µM. 320,000 compounds, 0.38% hits. AID 2177, 2009;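 active = inhibition above the screen-wide mean plus 3 SD, limit set per campaign, cut at about 26% in these data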
PME-1 primary: PME-1 inhibitors via competitive probe labeling, primary screen, biochemical, fluorescence polarization, FP-Rh probe, HTS; AID 2130, 2009; recombinant PME-1; Protein phosphatase methylesterase 1 (Homo sapiens), Q9Y570; 320,000 compounds, 0.53% hits; inhibition, % at 5.9 µM;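 active = inhibition above the campaign mean of all compounds plus 3 SD, cut at about 26% in these data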;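 note: competitive labeling of PME-1 active site by serine hydrolase directed probe; inhibitors block probe labeling so polarization falls and inhibition rises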
Fam108B counter: mouse Fam108B serine hydrolase inhibitors, primary screen, counter-screen for RBBP9 inhibitor project, biochemical, fluorescence polarization. recombinant Fam108B, FP-Rh probe fluorescence polarization. 300,000 compounds, 0.33% hits. inhibition, % at 9.51 µM. AID 1947, 2009;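 active = inhibition above the screen mean inhibition plus 3 SD, computed separately per campaign, cut at about 18% in these data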;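 note: inhibitors lower polarization as less probe binds the enzyme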
LYPLA1 counter: LYPLA1 inhibitors, primary screen, counter-screen for PME1 inhibitor project, biochemical, fluorescence polarization, FP-Rh probe ABPP; recombinant LYPLA1; Acyl-protein thioesterase 1 (Homo sapiens), O75608; 320,000 compounds, 0.16% hits; AID 2174, 2009; inhibition, % at 5.9 µM;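 active = inhibition above the mean of all tested compounds plus 3 SD, set per campaign, cut at about 14% in these data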;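 note: inhibitors block serine hydrolase probe labeling of LYPLA1 so polarization falls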
PP1 inh: PP1-alpha phosphatase inhibitors, primary screen, counter-screen for PP5 inhibitor project, biochemical, fluorescence, OMFP substrate, single point. purified PP1alpha. 320,000 compounds, 0.9% hits. Serine/threonine-protein phosphatase PP1-alpha catalytic subunit (Homo sapiens), P62136. inhibition, % at 6.7 µM;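 active = inhibition above the mean inhibition of all tested compounds plus 3 SD, computed separately for each screening campaign, cut at about 15% in these data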
PP5 primary: PP5 phosphatase inhibitors, primary screen, biochemical, fluorescence. purified PP5c, OMFP substrate fluorescence. inhibition, % at 6.7 µM. 320,000 compounds, 0.18% hits. AID 1987, 2009;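 active = inhibition above the campaign's mean inhibition across all tested compounds plus 3 SD, cut at about 9.5% in these data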
Target sequence (P53041 whole entry, looked up): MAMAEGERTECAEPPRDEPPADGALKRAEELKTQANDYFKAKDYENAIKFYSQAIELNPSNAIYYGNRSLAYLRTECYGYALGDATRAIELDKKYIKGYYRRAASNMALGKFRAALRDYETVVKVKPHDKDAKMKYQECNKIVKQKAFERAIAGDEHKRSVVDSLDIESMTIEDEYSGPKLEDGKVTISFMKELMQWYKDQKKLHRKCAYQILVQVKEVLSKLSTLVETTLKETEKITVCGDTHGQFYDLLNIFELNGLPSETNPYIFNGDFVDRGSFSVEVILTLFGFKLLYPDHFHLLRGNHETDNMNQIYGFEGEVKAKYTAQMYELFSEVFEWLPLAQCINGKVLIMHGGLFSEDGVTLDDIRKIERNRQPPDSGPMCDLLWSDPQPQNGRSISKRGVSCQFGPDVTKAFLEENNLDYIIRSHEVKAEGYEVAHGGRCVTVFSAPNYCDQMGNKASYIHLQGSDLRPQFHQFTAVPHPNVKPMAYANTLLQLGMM
PP1 confirm: PP1 phosphatase inhibitors, confirmation, biochemical, fluorescence, OMFP substrate, triplicate; shares compounds with PP1 inh; purified PP1alpha; inhibition, % at 6.7 µM; 1,900 compounds, 52% hits;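 active = mean PP1 inhibition above a set limit taken from the earlier primary screen, cut at about 15% in these data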
PP5 inh counter: PP5 phosphatase inhibition by PP1 hits, confirmation, counter-screen for PP1 inhibitor project, biochemical, fluorescence, triplicate | shares compounds with PP1 inh | purified PP5c, OMFP fluorescence | inhibition, % at 6.7 µM | 1,900 compounds, 4% hits;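 active = mean PP5 inhibition over triplicate wells above about 9.5% taken from the earlier PP1 screen, limit read from the data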
Numbers stand for hits; 0 = inactive; - = no result shown.

SMILES | LYPLA2 counter | PME-1 primary | Fam108B counter | LYPLA1 counter | PP1 inh | PP5 primary | PP1 confirm | PP5 inh counter
COc1ccccc1C(=O)Nc1ccc(N2CCCCC2)cc1 | 0 | 0 | 0 | 0 | 0 | 0 | - | -
CC(C)c1ccc2c(c1)C(N1CCNCC1)Cc1ccc(F)cc1S2 (stereo unspecified) | 0 | 0 | 0 | 0 | 19 | 0 | 0 | 0
O=c1cc(-c2ccccc2Cl)oc2c(NS(=O)(=O)c3ccccc3OC(F)(F)F)ccc(O)c12 | 0 | 0 | 0 | 0 | 24 | 0 | 0 | 0
CC(/C=C1\SC(=S)N(CCC(=O)Nc2cccc(C(=O)O)c2)C1=O)=C\c1ccccc1 | 0 | 0 | 0 | 0 | 23.1 | 0 | 16.0 | 0
CC(C)(C)OC(=O)N1CC=C2C(C#N)=C(N)C(C#N)(C#N)C(c3cccs3)C2C1 (stereo unspecified) | 0 | 0 | 0 | 0 | 0 | 0 | - | -
N#C/C(=C/c1ccc(Sc2nc3ccccc3[nH]2)o1)c1ccccc1F | 0 | 0 | 0 | 0 | 37 | 0 | 0 | 0
CCOC(=O)c1ccc(/C=C2/C=C(c3ccccc3)N(c3ccc(Cl)c(C(=O)O)c3)C2=O)cc1 | 0 | 0 | 0 | 0 | 20 | 0 | 0 | 0
Nc1nnn(CC(=O)N/N=C/c2ccccc2Cl)n1 | 0 | 0 | 0 | 0 | 0 | 0 | - | -
O=C(CCN1C(=O)/C(=C/c2ccco2)SC1=S)Nc1ccc(C(=O)O)c(O)c1 | 0 | 0 | 0 | 0 | 0 | 0 | - | -
COCCN(C(=O)COC(=O)Cc1ccc(Cl)cc1Cl)c1c(N)n(Cc2ccccc2)c(=O)[nH]c1=O | 0 | 0 | 0 | 0 | 81.5 | 0 | 0 | 0
COc1cc(/C=C(\C#N)C(=O)Nc2cccc(C(=O)O)c2)ccc1OCc1ccc(Cl)cc1 | 0 | 0 | 0 | 0 | 31.4 | 0 | 24.2 | 0
COc1cccc(OC)c1C(=O)Nc1ccc(N2CCCC2)cc1 | 0 | 0 | 0 | 0 | 28.0 | 0 | 0 | 0
Cc1ccc(NC(=O)COC(=O)CCC(=O)c2ccc(C(C)(C)C)cc2)c([N+](=O)[O-])c1 | 0 | 0 | 0 | 0 | 0 | 0 | - | -
COc1ccccc1N1CCN(C(=O)c2ccc3nc(-c4ccco4)c(-c4ccco4)nc3c2)CC1 | 0 | 0 | 0 | 0 | 0 | 0 | - | -
Cc1onc(-c2c(F)cccc2Cl)c1C(=O)Nc1ccc(Cl)c(S(=O)(=O)N(C)C)c1 | 0 | 0 | - | 0 | 0 | 0 | - | -
CC(=O)C1=C(O)C(=O)N(c2cccc(Br)c2)C1c1ccc(Br)cc1 (stereo unspecified) | 0 | 0 | 0 | 0 | 29 | 0 | 25 | 0
COC(=O)N1C(=O)[C@@](CC(C)C)(c2ccccc2)N1C(=O)OC | 0 | 0 | 0 | 0 | 0 | 0 | - | -
COc1ccc2nc(N3C(=O)C(O)=C(C(=O)c4ccco4)C3c3ccccc3OC)sc2c1 (stereo unspecified) | 0 | 0 | 0 | 0 | 29 | 0 | 20 | 0
COC(=O)c1ccc(-n2c(C)cc(C(=O)COC(=O)CC3Sc4ccccc4NC3=O)c2C)cc1 (stereo unspecified) | 0 | 0 | 0 | 0 | 0 | 0 | - | -
N=c1sccn1CC(=O)Nc1cc(S(=O)(=O)N2CCCC2)ccc1Cl | 0 | 0 | 0 | 0 | 0 | 0 | - | -
COc1ccc(CNCC(O)COc2ccc(C(C)(C)c3ccccc3)cc2)cc1 (stereo unspecified) | 0 | 0 | 0 | 0 | 23.8 | 0 | 0 | 0
COc1ccccc1/C=C1\SC(=S)N(CCC(=O)Nc2ccc(C(=O)O)c(O)c2)C1=O | 0 | 0 | 0 | 0 | 27.4 | 0 | 0 | 0
O=C(Nc1ccc(N2CCCC2)cc1)c1ccc(Br)cc1 | 0 | 0 | 0 | 0 | 24.0 | 0 | 0 | 0
